Source: PubChem BioAssay (NCATS)
For some assays here: Measured potencies and affinities stand elsewhere. Activity calls are given as the source filed them.

Tests used:
[1] = Ebola virus entry assay, green fluorescence channel
[2] = Ebola virus entry assay, ratio channel readout
[3] = Ebola virus entry assay, blue channel fluorescence
[4] = Ebola virus entry assay, green channel fluorescence
[5] = Ebola virus entry assay, blue channel fluorescence; remark: listed apart in the source
[6] = Ebola virus entry assay, reporter ratio channel; AC50: Channel type: primary unless noted; outcome: Channel type: primary unless noted
[7] = Ebola virus entry assay, blue channel (ratio component)
[8] = Ebola virus entry reporter assay, green channel fluorescence
[9] = Ebola virus entry cell assay, ratio channel
[10] = Ebola virus entry assay, ratio channel

Row | Structure (SMILES) | outcome [1] | outcome [2] | outcome [3] | outcome [4] | outcome [5] | outcome [6] | outcome [7] | outcome [8] | outcome [9] | AC50 [3] | AC50 [10] | AC50 [9] | outcome [10] | AC50 [6]
1 | O=C1NC(=O)C(c2ccccc2)(c2ccccc2)N1 | inactive | inactive | inactive | inactive | inactive | inactive | inactive | inactive | inactive | – | – | – | – | –
2 | CC[C@@H](CO)NCCN[C@@H](CC)CO | inactive | inactive | inactive | inactive | inactive | inactive | inactive | inactive | inactive | – | – | – | – | –
3 | C[C@@H](c1ncncc1F)C(O)(Cn1cncn1)c1ccc(F)cc1F (some centres not stated) | inactive | inactive | inactive | inactive | inactive | inactive | inactive | – | inactive | – | – | – | – | –
4 | NC12CC3CC(CC(C3)C1)C2 | inactive | inactive | inactive | inactive | inactive | inactive | inactive | inactive | inactive | – | – | – | – | –
5 | CCCSc1ccc2nc(NC(=O)OC)[nH]c2c1 | inactive | inactive | – | – | – | inactive [Channel type: confirmation] | – | – | – | 3.16 µM (active) | 3.98 µM (active) | 8.91 µM (active) | – | –
6 | CC1=C(C(=O)O)N2C(=O)[C@@H](NC(=O)[C@H](N)c3ccccc3)[C@H]2SC1 | inactive | inactive | inactive | inactive | inactive | inactive | inactive | inactive | inactive | – | – | – | – | –
7 | CC(=O)OCC(CCn1cnc2cnc(N)nc21)COC(C)=O | inactive | inactive | inactive | inactive | inactive | inactive | inactive | – | inactive | – | – | – | – | –
8 | O=C(NCCN1CCOCC1)c1ccc(Cl)cc1 | inactive | inactive | inactive | inactive | inactive | inactive | inactive | – | inactive | – | – | – | – | –
9 | Nc1cc(-c2ccncc2)c[nH]c1=O | inactive | inactive | inactive | inactive | inactive | inactive | inactive | inactive | inactive | – | – | – | – | –
10 | Cc1cnc(C(=O)NCCc2ccc(S(=O)(=O)NC(=O)NC3CCCCC3)cc2)cn1 | inactive | inactive | inactive | inactive | inactive | inactive | inactive | – | inactive | – | – | – | – | –
11 | COC(=O)C(c1ccccc1Cl)N1CCc2sccc2C1 (configuration not stated) | inactive | inactive | inactive | inactive | inactive | inactive | inactive | – | inactive | – | – | – | – | –
12 | O=P1(NCCCl)OCCCN1CCCl (configuration not stated) | inactive | inactive | inactive | inactive | inactive | inactive | inactive | inactive | inactive | – | – | – | – | –
13 | CN1C(=O)CC(C)(c2ccccc2)C1=O (configuration not stated) | inactive | inactive | inactive | – | inactive | inactive | inactive | inactive | inactive | – | – | – | – | –
14 | CC(C)[N+](C)(CCOC(=O)C1c2ccccc2Oc2ccccc21)C(C)C | inactive | inactive | inactive | inactive | inactive | inactive | inactive | inactive | inactive | – | – | – | – | –
15 | COc1ccccc1Oc1c(NS(=O)(=O)c2ccc(C(C)(C)C)cc2)nc(-c2ncccn2)nc1OCCO | inactive | inactive | inactive | inactive | inactive | inactive | inactive | – | inactive | – | – | – | – | –
16 | O=C1N=C(O)CN1/N=C/c1ccc(-c2ccc([N+](=O)[O-])cc2)o1 | inactive | inactive | inactive | inactive | inactive | inactive | inactive | – | inactive | – | – | – | – | –
17 | COC(=O)N[C@H](C(=O)N[C@@H](Cc1ccccc1)[C@@H](O)CN(Cc1ccc(-c2ccccn2)cc1)NC(=O)[C@@H](NC(=O)OC)C(C)(C)C)C(C)(C)C | inactive | inactive | inactive | inactive | inactive | inactive | inactive | – | inactive | – | – | – | – | –

Row | Structure (SMILES) | outcome [1] | outcome [2] | outcome [3] | outcome [4] | outcome [5] | outcome [6] | outcome [7] | outcome [8] | outcome [9] | AC50 [3] | AC50 [10] | AC50 [9] | outcome [10] | AC50 [6]
18 | Cc1ccnc2c1NC(=O)c1cccnc1N2C1CC1 | inactive | inactive | inactive | inactive | inactive | inactive | inactive | – | inactive | – | – | – | – | –
19 | COc1ccc(Cl)cc1C(=O)NCCc1ccc(S(=O)(=O)NC(=O)NC2CCCCC2)cc1 | inactive | inactive | inactive | inactive | inactive | inactive | inactive | – | inactive | – | – | – | – | –
20 | Cc1onc(-c2ccccc2Cl)c1C(=O)N[C@@H]1C(=O)N2[C@@H]1SC(C)(C)[C@@H]2C(=O)O | inactive | inactive | inactive | inactive | inactive | inactive | inactive | – | inactive | – | – | – | – | –
21 | CC[C@@]1(c2ccccc2)NC(=O)N(C)C1=O | inactive | inactive | inactive | inactive | inactive | inactive | inactive | – | inactive | – | – | – | – | –
22 | CCN(C(C)=O)c1cccc(-c2ccnc3c(C#N)cnn23)c1 | inactive | inactive | inactive | inactive | inactive | inactive | inactive | – | inactive | – | – | – | – | –
23 | CO/N=C(\C(=O)N[C@@H]1C(=O)N2C(C(=O)O)=C(CSc3nc(=O)c(O)nn3C)CS[C@H]12)c1csc(N)n1 | inactive | inactive | inactive | inactive | inactive | inactive | inactive | inactive | inactive | – | – | – | – | –
24 | CC(C)n1c(/C=C/[C@@H](O)C[C@@H](O)CC(=O)O)c(-c2ccc(F)cc2)c2ccccc21 | inactive | inactive | inactive | inactive | inactive | inactive | inactive | inactive | inactive | – | – | – | – | –
25 | CCCCC1=NC2(CCCC2)C(=O)N1Cc1ccc(-c2ccccc2-c2nn[nH]n2)cc1 | inactive | inactive | inactive | inactive | inactive | inactive | inactive | inactive | inactive | – | – | – | – | –
26 | CN1CCN(C(=O)O[C@H]2c3nccnc3C(=O)N2c2ccc(Cl)cn2)CC1 | inactive | inactive | inactive | inactive | inactive | inactive | inactive | – | inactive | – | – | – | – | –
27 | CCN1CCN(C(=O)N[C@@H](C(=O)N[C@@H]2C(=O)N3C(C(=O)O)=C(CSc4nnnn4C)CS[C@H]23)c2ccc(O)cc2)C(=O)C1=O | inactive | inactive | inactive | inactive | inactive | inactive | inactive | – | inactive | – | – | – | – | –
28 | O=C(C1CCCCC1)N1CC(=O)N2CCc3ccccc3C2C1 (configuration not stated) | inactive | inactive | inactive | inactive | inactive | inactive | inactive | inactive | inactive | – | – | – | – | –
29 | CC1(C)NC(=O)N(c2ccc([N+](=O)[O-])c(C(F)(F)F)c2)C1=O | inactive | inactive | – | inactive | inactive | inactive | inactive | inactive | inactive | – | – | – | – | –
30 | CN(N=O)C(=O)N[C@@H]1[C@@H](O)[C@H](O)[C@@H](CO)O[C@@H]1O | inactive | inactive | – | inactive | inactive | inactive | inactive | inactive | inactive | – | – | – | inactive | –
31 | O=C1NC(c2ccccc2)(c2ccccc2)C(=O)N1COP(=O)(O)O | inactive | inactive | – | inactive | inactive | inactive | inactive | inactive | inactive | – | – | – | inactive | –
32 | CC(=O)O[C@]1(C(C)=O)CC[C@H]2[C@@H]3C=C(Cl)C4=CC(=O)[C@@H]5C[C@@H]5[C@]4(C)[C@H]3CC[C@@]21C | inactive | inactive | – | – | – | – | inactive | – | inactive | – | 3.55 µM (active) | – | – | 3.55 µM (active)
33 | Cc1cccc(C)c1OCC(C)N (configuration not stated) | inactive | inactive | – | inactive | – | inactive | inactive | – | inactive | – | – | – | inactive | –
